# Assay outcomes deposited in PubChem BioAssay by National Center for Advancing Translational Sciences (NCATS).
# Rows were chosen to be rich in hits. Some 21% of all compounds tested hit in one or more screens of this group.
# Cycloheximide cs = counter-screen for Shiga toxin inhibitors: cycloheximide protein synthesis inhibition. max response, %. hit rate 12% among 300,000. cell reporter, cycloheximide protein synthesis inhibition counterscreen; in the data active = max response mostly above about 13%, no sharp cut-off; inactive = mostly below about 14%; also: read at 38.3 µM for the half of the compounds with a filed dose; 0% is about no effect
# Pf growth 96h = P. falciparum growth inhibition at 96 hour, primary screen for plastid delayed-death inhibitors. Potency, µM (highest dose often 28.7 µM), for inactives: at the highest dose activity change, negative = inhibition, most hits filed as inhibitors. P. falciparum luciferase reporter growth, 96 h. hit rate 6.9% among 320,000. AID 504834; also: potency is read from the fitted curve at half-maximal effect; % is scaled to controls: 0 for no effect and ±100 for the full control effect
#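 P. falciparum expressing integrated firefly luciferase, in erythrocytes at 2% hematocrit, 0.05% parasitemia, incubated with compounds 96 h at 37 C, 5% CO2. Growth inhibition read as loss of luminescence; two-generation exposure targets delayed-death apicoplast inhibitors.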
# Pf growth 48h = inhibits P. falciparum growth in the first generation, 48 h. Potency, µM (doses to about 28.7 µM), inactives show at the top dose activity change, negative = inhibition, usual class: inhibitors. P. falciparum luciferase growth in erythrocytes, 48 h. hit rate 5.9% among 310,000; also: potency is read from the fitted curve at half-maximal effect; % is scaled to controls: 0 for no effect and ±100 for the full control effect
#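 Parasite viability was followed by luminescence of a genomically integrated firefly luciferase. Cultures held 0.1% parasitemia at 2% hematocrit (final), incubated under 5% CO2 at 37 C.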
# HCV inhibitor = HCV inhibition; Huh7.5.1 HCVcc-Cre infection, luciferase reporter, 44 h; Potency, µM (highest dose often 41.8 µM), without a hit: at the top dose activity change, negative = inhibition, hits mostly inhibitors; hit rate 3.4% among 340,000; also: potency is read from the fitted curve at half-maximal effect; % is scaled to controls: 0 for no effect and ±100 for the full control effect
#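 Cells seeded at 1,000/well and cultured 4 h, then compounds added followed by HCVcc-Cre virus (~0.5 moi). After 44 h further culture, luciferase substrate was added, plates held 15 min at room temperature, and luminescence read for 15 sec.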
# Shiga toxin inh = Shiga toxin inhibition; Vero cells, Shiga toxin protein synthesis inhibition reporter; inhibition, % at 38.7 µM; hit rate 9.2% among 290,000; in the data active = inhibition mostly above about 28%, no sharp cut-off; inactive = mostly below about 43%; also: 0% is about no effect
# AMA1-RON2 inh = disrupts binding of P. falciparum AMA1 to RON2; AlphaScreen AMA1-biotinylated RON2 peptide binding; Potency, µM (doses to about 58.2 µM), inactives show at the top dose activity change, negative = inhibition, most hits filed as inhibitors; hit rate 0.2% among 360,000;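 also: potency is read from the fitted curve at half-maximal effect; 0% = vehicle wells and -100% = peptide control; nearly all actives have a fitted effect of over 45% in size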
#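 AMA1 (3D7) with his tag at 25 nM final met compounds first, then biotinylated RON2 peptide at 25 nM; detection used donor plus acceptor beads, 10 µg/mL apiece, read by AlphaScreen after 30 min at room temperature.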
# * = called active by the depositor; ? = inconclusive; . = no result shown; [ ] = another dose, or the depositor's remark. Unless noted, calls follow the shape of the dose curve; as a rule, active = well fitted curve in the direction sought with a large enough effect; inconclusive = small, poorly fitted or top-dose-only effect, or another doubt; inactive = no such curve, though single readings can be large; an effect the other way counts as inactive or inconclusive.
SMILES,Cycloheximide cs,Pf growth 96h,Pf growth 48h,HCV inhibitor,Shiga toxin inh,AMA1-RON2 inh
c1ccc(-c2csc3ncnc(N4CCOCC4)c23)cc1,2,32%,-4%,-4%,-8,2%
CSc1ccc(NC(=O)NN(c2ccccc2)C2CCS(=O)(=O)C2)cc1 (stereo unspecified),.,.,.,.,.,-5%
CN(C)c1cccc(C(=O)NCCCSc2ccccc2)c1,37*,29%,6%,?,47*,-4%
CCOC(=O)Nc1ccc2c(c1)N(C(=O)CCN(C)C)c1ccccc1CC2,-2,43%,-11%,-5%,-5,2%
Cc1nnc(SCC(=O)NC(C)(C)C)n1CCc1ccccc1,11*,?,11%,10%,8,1%
CCOC(=O)Cn1ccc(NC(=O)c2ccc3c(c2)OCO3)n1,31*,1%,17%,1%,-10,4%
CC(C)(C)c1cc(CN2CCCCC2)cc(C(C)(C)C)c1O,-2,.,-10%,13%,-11,.
COc1ccc(OC)c(NP2(=O)OCC(C)([N+](=O)[O-])CO2)c1 (stereo unspecified),.,.,.,16%,.,-7%
Oc1ccc(Cl)cc1-c1cc(-c2ccccc2Cl)[nH]n1,23*,5%,9.3µM*,13µM*,52*,76%
S=C(c1ccc(-c2cc(Cl)ccc2Cl)o1)N1CCCCC1,4,0%,13%,?,7,-8%
COCCCNC(=O)CC(=O)N/N=C\c1ccc(SC)cc1,2,?,62%,-2%,15,16%
CCOc1ccc(-c2noc(COC)n2)cc1OC,21*,?,81%,-26%,23,9%
Clc1cc2nc(-c3cccnc3Cl)[nH]c2cc1Cl,29*,146%,96%,3%,105*,2%
Cc1cc(N/N=C/c2c(O)ccc3ccccc23)nc(-c2ccccc2O)n1,-2,?,6.6µM*,?,-10,51%
COc1ccc(C(=O)N2CCCc3ccccc32)cc1,6,0.26µM*,-11%,?,9,4%
Cc1cc(=O)n2c(sc3ccccc32)c1C#N,-2,48%,19%,-18%,1,9%
Cn1c(=O)c2cc(NC(=O)NCCc3ccccc3)ccc2n1Cc1ccc(F)cc1,.,.,.,.,.,20%
CN(C)CCCn1c(SCC(=O)Nc2nc(-c3cccc(Br)c3)cs2)nc2ccccc2c1=O,-3,?,?,10µM*,2,-1%
Cc1ccc(/C=C/C(=O)c2nc3ccccc3[nH]2)cc1,45*,?,4%,?,68*,9%
COC(=O)c1cc2ccsc2n1Cc1cccc(F)c1,6,?,-1%,-10%,17,28%
CSc1nc(N)nc(SCC(=O)Nc2cccc(F)c2)c1C#N,28,-6%,?,?,77*,11%
CN(c1ccccc1)S(=O)(=O)c1ccc(NC(=O)c2ccc(-c3ccccc3)cc2)cc1,2,?,?,.,-15,8%
CCOc1ccc(-c2nc(=S)[nH][nH]2)cc1,41*,18%,42%,19%,29,0%
COc1cc(C(=O)OCC(=O)Nc2ccccc2)cc2c1OCCO2,.,.,.,.,.,7%
COCCCN(C(=S)Nc1ccc(C)cc1Cl)C(C)c1ccncc1 (stereo unspecified),10,?,20%,12%,9,-3%[11.6 µM]
SMILES,Cycloheximide cs,Pf growth 96h,Pf growth 48h,HCV inhibitor,Shiga toxin inh,AMA1-RON2 inh
CCOc1cc(NC(=S)NCc2ccccc2)c(OCC)cc1NC(=O)C(C)C,-1,?,-28%,-12%,-4,2%
C=C(C)C1(O)OC(=O)C=C1OC (stereo unspecified),8.5*,?,?,-19%,14,5%
O=C(COc1ccc2ccccc2c1)NNC(=O)c1cnccn1,-3,9.3µM*,15µM*,-10%,-7,49%
O=C(Nc1ccc(F)c([N+](=O)[O-])c1)c1ccc2c(c1)OCCO2,33*,-25%,67%,8%,55*,-11%
Cc1ccc(S(=O)(=O)NCCCNS(=O)(=O)c2ccccc2Br)cc1,.,.,.,?,.,-4%
CCOc1ccc2nc(C)cc(Nc3ccc4c(c3)OCCO4)c2c1,21,2.6µM*,?,-29%,35,1%
CC(/C=N/NC(=O)c1cccs1)=C\c1ccco1,58*,?,78%,-21%,128*,24%
COC(=O)c1c(NC(=O)C(=O)NCCCN2CCOCC2)sc2c1CCCC2,-3,?,-18%,22µM*,-6,19%
CN(C)CCCNC(=O)c1cc2sc3ccccc3c2s1,10,?,?,10µM*,11,9%
O=C(Nc1ccccc1C(F)(F)F)c1cc(-c2ccco2)on1,12,7%,36%,-11%,58*,21%
COc1ccc(NCN2C(=O)C3C4C=CC(C4)C3C2=O)cc1 (stereo unspecified),-2,10µM*,1%,11%,-5,-9%
O=C(CNCCC1=CCCCC1)Nc1ccc(N2CCCCCC2)cc1,16*,-20%,?,?,21,35µM*
COc1ccc(NC(=O)C2(c3ccc(NC(=O)c4ccc(OC)cc4)cc3)CCCC2)cc1,0,?,-3%,?,-13,1%
COc1ccccc1CNC(=O)CSc1nn2c(=O)c(C(C)(C)C)nnc2s1,-6,?,2.9µM*,-11%,13,77%
Oc1ccc2c3c1O[C@H]1c4oc5ccccc5c4C[C@@]4(O)[C@@H](C2)N(CC2CC2)CC[C@]314,-3,4.7µM*,?,-20%,25,-4%
O=C(O)Cc1ccc(NC(=O)Nc2ccc3c(c2)OCO3)cc1,35*,120%,41%,14%,47*,13%
O=C(C1=C[C@H](c2ccccc2)C[C@H](OCc2ccc(CO)cc2)O1)N1CCN(Cc2ccc3c(c2)OCO3)CC1,-1,13µM*,?,?,-4,-27%
c1ccc(-c2ccccc2OCCCCN2CCCCCC2)cc1,-1,-3%,?,?,-14,5%
COc1ccc(C(CNC(=O)COc2cccc(C)c2)N2CCCC2)cc1 (stereo unspecified),.,13µM*,?,13%,.,-7%
